# A number with no mark means an inactive call.
# Tests used:
# [1] = test system: Pseudomonas aeruginosa PA14 dppBCDF deletion mutant; experiment: respiration area under curve with compound as sole nitrogen source, 24 h (OmniLog AUC (arbitrary units)); higher = more respiration / better utilisation as nitrogen source, active = 2000 or more; extreme values may be limits of the assay
# Protocol: (§1)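 Biolog Phenotype MicroArray plates PM6-PM8: each di/tripeptide is the sole nitrogen source. Tetrazolium reduction was read in the OmniLog every 15 min for 24 h at 37°C and summarised as area under the respiration curve (arbitrary units). Values below 2000 count as no respiration. Strain is the dipeptide ABC transporter deletion mutant.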
# [2] = test system: Pseudomonas aeruginosa PA14 dppA1-A5 penta mutant + pBBR5.DppA1 (PA14_58350); experiment: respiration area under curve with compound as sole nitrogen source, 24 h (OmniLog AUC (arbitrary units)); higher = more respiration / better utilisation as nitrogen source, active = 2000 or more
# Protocol: as §1, with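 “OmniLog” for “OmniLog every 15 min”, “SBP penta mutant complemented with DppA1 on a plasmid under its native promoter. Lys/His/Cys peptides are excluded.” for “dipeptide ABC transporter deletion mutant.”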
# [3] = test system: Pseudomonas aeruginosa PA14 wild type; experiment: as above
# Protocol: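 Biolog Phenotype MicroArray plates PM6-PM8: each di/tripeptide is the sole nitrogen source (IF-0 medium with succinate/ferric citrate and dye mix A). Tetrazolium reduction was read in the OmniLog every 15 min for 24 h at 37°C and summarised as area under the respiration curve (arbitrary units). The paper counts values below 2000 as no respiration and above 8000 as solid respiration. Replicate datasets are averaged.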
smiles,measurement,setting,value
N[C@@H](Cc1c[nH]c2ccccc12)C(=O)N[C@@H](Cc1ccc(O)cc1)C(=O)O (plate: PM7),respiration area under curve,[1],236
N[C@@H](CO)C(=O)N[C@@H](CC(=O)O)C(=O)O (plate: PM8),respiration area under curve,[1],0
CC[C@H](C)[C@H](N)C(=O)N[C@H](C(=O)O)[C@@H](C)CC (plate: PM6),respiration area under curve,[1],0
CC[C@H](C)[C@H](N)C(=O)N[C@@H](CC(C)C)C(=O)O (plate: PM8),respiration area under curve,[2],4900 (active)
same,respiration area under curve,[1],924
C[C@H](NC(=O)[C@@H](N)[C@@H](C)O)C(=O)O (plate: PM7),respiration area under curve,[1],3130 (active)
C[C@H](N)C(=O)N[C@@H](Cc1ccc(O)cc1)C(=O)O (plate: PM6),respiration area under curve,[1],4510 (active)
N[C@@H](Cc1c[nH]c2ccccc12)C(=O)N[C@@H](CC(=O)O)C(=O)O (plate: PM7),respiration area under curve,[1],0
CC[C@H](C)[C@H](N)C(=O)N[C@H](C(=O)O)C(C)C (plate: PM6),respiration area under curve,[1],545
C[C@H](NC(=O)CNC(=O)CN)C(=O)O (plate: PM8),respiration area under curve,[1],102
CSCC[C@H](NC(=O)[C@@H](N)Cc1ccccc1)C(=O)O (plate: PM8),respiration area under curve,[2],805
same,respiration area under curve,[1],269
CC(C)C(N)C(=O)NC(CO)C(=O)O (stereo unspecified) (plate: PM8),respiration area under curve,[1],844
C[C@@H](O)[C@H](N)C(=O)N1CCC[C@H]1C(=O)O (plate: PM7),respiration area under curve,[1],0
NCC(=O)N[C@@H](CO)C(=O)O (plate: PM6),respiration area under curve,[1],2360 (active)
N[C@@H](Cc1ccccc1)C(=O)N[C@@H](CCC(=O)O)C(=O)O (plate: PM8),respiration area under curve,[2],2880 (active)
same,respiration area under curve,[1],0
O=C(O)CNC(=O)[C@@H]1CCCN1 (plate: PM7),respiration area under curve,[1],217
NCC(=O)N[C@@H](CC(N)=O)C(=O)O (plate: PM8),respiration area under curve,[1],13800 (active)
NC(=O)CC[C@H](NC(=O)[C@@H]1CCCN1)C(=O)O (plate: PM7),respiration area under curve,[1],1860
CC(C)C[C@H](N)C(=O)NCC(=O)O (plate: PM6),respiration area under curve,[1],4090 (active)
CC(C)C[C@H](N)C(=O)N[C@@H](C)C(=O)O (plate: PM6),respiration area under curve,[1],7270 (active)
CSCC[C@H](NC(=O)[C@H](C)N)C(=O)O (plate: PM8),respiration area under curve,[1],2300 (active)
CC(C)C[C@H](N)C(=O)N[C@H](C(=O)O)C(C)C (plate: PM7),respiration area under curve,[2],10300 (active)
same,respiration area under curve,[1],9340 (active)
N[C@@H](CO)C(=O)N[C@@H](Cc1ccccc1)C(=O)O (plate: PM7),respiration area under curve,[1],968
N[C@@H](Cc1ccccc1)C(=O)N[C@@H](CO)C(=O)O (plate: PM7),respiration area under curve,[1],1830
CC(C)C[C@H](NC(=O)[C@@H](C)N)C(=O)O (plate: PM8),respiration area under curve,[1],0
C[C@H](N)C(=O)N[C@@H](Cc1c[nH]c2ccccc12)C(=O)O (plate: PM6),respiration area under curve,[1],3230 (active)
CC[C@H](C)[C@H](NC(=O)CN)C(=O)O (plate: PM8),respiration area under curve,[1],1250
CSCC[C@H](N)C(=O)N[C@@H](CC(=O)O)C(=O)O (plate: PM7),respiration area under curve,[1],1590
CSCCC(NC(=O)C(N)C(C)C)C(=O)O (stereo unspecified) (plate: PM8),respiration area under curve,[1],397
CC(C)C[C@H](NC(=O)[C@H](CC(C)C)NC(=O)[C@@H](N)CC(C)C)C(=O)O (plate: PM8),respiration area under curve,[1],1800
CSCCC(NC(=O)C(N)CC(C)C)C(=O)O (stereo unspecified) (plate: PM6),respiration area under curve,[1],686
NCC(=O)N[C@@H](Cc1ccccc1)C(=O)O (plate: PM6),respiration area under curve,[1],350
CC(C)C(NC(=O)C1CCCN1)C(=O)O (stereo unspecified) (plate: PM8),respiration area under curve,[1],134
CC(C)C[C@H](NC(=O)[C@@H](N)Cc1ccc(O)cc1)C(=O)O (plate: PM7),respiration area under curve,[1],5310 (active)
NC(N)=NCCC[C@H](N)C(=O)N[C@@H](Cc1ccc(O)cc1)C(=O)O (plate: PM6),respiration area under curve,[1],8750 (active)
NC(CO)C(=O)NC(CCC(=O)O)C(=O)O (stereo unspecified) (plate: PM8),respiration area under curve,[1],0
N[C@@H](CC(=O)O)C(=O)N[C@@H](Cc1ccccc1)C(=O)O (plate: PM6),respiration area under curve,[2],1720
same,respiration area under curve,[3],3070 (active)
same,respiration area under curve,[1],15.5
CC[C@H](C)[C@H](NC(=O)[C@@H](N)CC(C)C)C(=O)O (plate: PM6),respiration area under curve,[2],3910 (active)
same,respiration area under curve,[1],3260 (active)
N[C@@H](CCC(=O)O)C(=O)N[C@@H](CC(=O)O)C(=O)O (plate: PM6),respiration area under curve,[2],19.3
same,respiration area under curve,[1],0

# Source: the supplement of paper PMC4206461
